Source: PubChem BioAssay
An excerpt weighted towards active compounds, which were near 8.3% of everything screened.
HCV inh = HCV inhibition; Huh7.5.1 HCVcc-Cre infection, luciferase reporter, 44 h; Potency, µM (series often up to 41.8 µM), for inactives: top-dose activity change, negative = inhibition, actives largely listed as inhibitors; 340,000 compounds, 3.4% hits; AID 651820; note: potency is the fitted concentration of half-maximal effect
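Antiviral activity was scored by luciferase reporter output from cells infected with HCVcc-Cre (~0.5 moi) in presence of compound, 44 h infection period, cells seeded 1,000/well 4 h prior.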
Lassa entry inh = inhibitors of Lassa virus binding or cell entry; Potency, µM (top dose mostly 37.9 µM), for inactives: top-dose activity change, negative = inhibition, hits mostly inhibitors; Lassa virus pseudotype entry inhibition, cell reporter; AID 540256; 300,000 compounds, 1.2% hits; calls by dose curve; tested in HEK293 cells; note: potency is the fitted concentration of half-maximal effect; nearly all actives have a fitted effect of over 50% in size
FBPA Giardia inh = inhibitors of Giardia lamblia fructose-1,6-bisphosphate aldolase; Potency, µM (highest dose often 59.6 µM), for the others: top-dose activity, negative = inhibition, most hits filed as inhibitors; purified Giardia FBPA; AID 2451; A8B2U2; 290,000 compounds, 0.71% hits; note: potency is the fitted concentration of half-maximal effect; nearly all actives have a fitted effect of over 55% in size
Target sequence (A8B2U2 whole entry, looked up): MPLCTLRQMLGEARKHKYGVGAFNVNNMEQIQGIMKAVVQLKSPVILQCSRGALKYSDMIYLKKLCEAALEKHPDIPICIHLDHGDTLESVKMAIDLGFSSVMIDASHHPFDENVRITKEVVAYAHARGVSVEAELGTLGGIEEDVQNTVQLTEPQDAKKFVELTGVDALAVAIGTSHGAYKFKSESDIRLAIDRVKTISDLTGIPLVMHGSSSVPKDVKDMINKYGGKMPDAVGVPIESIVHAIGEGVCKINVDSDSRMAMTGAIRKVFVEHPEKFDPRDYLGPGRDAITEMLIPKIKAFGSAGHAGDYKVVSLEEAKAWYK
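Giardia FBPA (40 nM reagent) was preincubated 10 min at RT with compound (up to 57.5 uM final), then substrate plus GAPDH/TPI/NAD/arsenate coupling system with diaphorase/resazurin was added; resorufin fluorescence (525/598 nm) was read after 20 min.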
MARV entry inh = Marburg virus entry inhibition. Potency, µM (doses to about 37.8 µM), inactives show at the top dose activity change, negative = inhibition, usual class: inhibitors. 300,000 compounds, 1.8% hits. Marburg virus pseudotyped entry inhibition, cell reporter. AID 540276; calls by dose curve; tested in HEK293 cells; note: potency is the fitted concentration of half-maximal effect
FMDV inh = blocks foot and mouth disease virus; FMDV antiviral cell-based qHTS; Potency, µM (series often up to 57.9 µM), without a hit: at the top dose activity change, negative = inhibition, usual class: inhibitors; 410,000 compounds, 1.2% hits; calls by dose curve; tested in HEK293T cells; note: read-out not given here; potency is the fitted concentration of half-maximal effect; nearly all actives have a fitted effect of over 45% in size
HCMV antiviral = blocks human cytomegalovirus replication; HFF cells, HCMV-luciferase reporter, 72 h; active compounds read low; 410,000 compounds, 4.5% hits; AID 1259415; activity change, negative = inhibition, % at 57.5 µM; in the data active = activity change below about -60%; inconclusive = no clear call, values can overlap the other calls; inactive = above about -39%
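Cell-based, HFFs, 1000 cells/well, 16 h 37C; cpds in DMSO + HCMV-luc, MOI 1 PFU/cell; 72 h 37C; OneGlo luminescence after 5 min RT; norm. to buffer vs Salinomycin 10uM.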
* marks the source's active call; other numbers are inactive results; ? = inconclusive; . = not tested or not shown; + = active, no number; ! = not active in a repeat; [ ] = remark or other dose. Unless noted, calls come from the whole dose curve; as a rule, active = well fitted curve in the direction sought with a large enough effect; inconclusive = small, poorly fitted or top-dose-only effect, or another doubt; inactive = no such curve, though single readings can be large; an effect the other way counts as inactive or inconclusive. % is set by controls: 0 for no effect and ±100 for the full control effect.

SMILES	HCV inh	Lassa entry inh	FBPA Giardia inh	MARV entry inh	FMDV inh	HCMV antiviral
COc1ccc(-c2csc(N(CCCN(C)C)C(=O)c3ccc(C(C)(C)C)cc3)n2)cc1	-19.4%	?	-24.2%	?	-19.5%	-25.3
O=C1CC(c2ccc(F)c(Br)c2)C2=C(CCCC2=O)N1 (centres undefined)	-7.6%	21.9%	-2.6%	-2.3%	?	-102.0*
COc1cc(Nc2nc3ccccc3n3nnnc23)cc(OC)c1OC	-15.0%	.	-2.6%	.	-2.1%	10.5
CN(C)/C=C/C(=O)c1ccc(N2CCN(c3ncc(C(F)(F)F)cc3Cl)CC2)cc1	?	?	1.9%	?	25.1µM*	-107.6*
CO[C@@H]1COC(=O)C/C=C\[C@H](C)COC(=O)[C@H](C)NC(=O)C/C=C\[C@H]1C	.	.	1.6%[12.9 µM]	.	.	.
COc1ccc(CCN2C(=O)CN(C3CCCCCC3)C(=O)C2c2ccc(C)cc2)cc1OC (centres undefined)	.	10.2%[46.1 µM]	.	.	3.1%	42.9
COc1ccc(N2CCN(C(=O)CCc3cc(OC)c(OC)c(OC)c3)CC2)cc1	-15.2%	.	3.3%	.	-9.5%	-13.9
COC(=O)C1=C(C)NC(C)=C(C(=O)OCC(C)C)C1c1ccccc1[N+](=O)[O-] (centres undefined)	25.1µM*	.	.	.	?	?
C[n+]1cc2c3c(ccc2c2ccc4cc5c(cc4c21)OCO5)OCO3	.	.	6.29µM*!	0.891µM*	25.1µM*	-97.9*
CCOc1cc(NC(=O)c2cccs2)c(OCC)cc1NC(=O)c1ccco1	-22.7%	-0.1%	0.5%	-5.1%	4.6%	31.0
O=C(Nc1ccccc1F)c1ccc2c(Cl)c3c(nc2c1)CCC3	.	?	.	?	10µM*	-86.5*
COc1ccc(/C=N/NC(=O)c2cccc([N+](=O)[O-])c2)cc1OS(=O)(=O)c1ccc(C)cc1	-22.4%	-1.4%	2.0%	?	-26.5%	-10.9
CC(C)N(CCC(=O)c1ccc2ccccc2c1)Cc1ccccc1	-26.6%	5.17µM*	11.7%	12.6µM*	-28.7%	-77.2*
COc1ccc(S[C@]2(c3nc(C)no3)CC(=O)N(c3ccccc3)[C@@H]2c2ccc(OC)cc2)cc1	.	.	.	.	.	-28.5
Cc1cccc(NCC(=O)N/N=C\c2cccc(Oc3ccccc3)c2)c1	-19.9%	?	-1.6%	?	?	-67.2*
CN(C)c1ncc2nc(-c3ccc(F)cc3)c(=O)n(CCC#N)c2n1	.	.	0.0%	.	-3.6%	.
COC(=O)c1cc2c(-c3ccccc3)c(C)c3ccccn3c-2c1C(=O)OC	?	?	-19.5%	?	?	-34.5
O=C1[C@@H]2[C@H](ON(c3ccccc3)[C@H]2c2ccncc2)C(=O)N1c1ccc(Br)cc1	.	.	.	-20.9%	.	.
C=C1CCN(C(C)C(=O)OCc2cccc(C)c2)S(=O)(=O)c2ccccc21 (centres undefined)	.	.	-8.3%	.	.	.
O=C1NC(Cc2ccc(O)cc2)c2nc3cc(Cl)ccc3c(=O)n2-c2cc(Cl)ccc21 (centres undefined)	25.1µM*	.	.	.	?	-19.7
COc1cccc(-c2csc(N3CCN(C(=S)Nc4ccc(Cl)cc4)CC3)n2)c1	12.6µM*	-25.8%	-0.1%	?	.	33.0
CCN1CCCC1CNC(=O)c1csc2c1CCCC2 (centres undefined)	?	-14.0%	0.4%	23.1µM*	.	52.6
Cc1c(C#N)c(N)nc2c3c(sc12)NC(=O)CC3c1ccc(Cl)cc1 (centres undefined)	22.4µM*	?	0.7%	?	22.4µM*	-80.6*
Nc1ccccc1C(=O)OCCOc1ccccc1	5.3%	?	0.8%	10µM*	-31.3%	7.6
COc1ccc(C(=O)/C=C/C(=O)N(CC(=O)NC2CCCCC2)Cc2ccccc2)c(O)c1	?	3.98µM*	5.9%	?	8.91µM*	-99.2*
CCC(=O)Nc1nonc1-c1nc2ccccc2n1Cc1ccccc1	-9.5%	-9.1%	5.2%	-11.5%	-13.6%	7.0
COc1ccc2c(c1OC)C(=O)OC2Nc1nc(-c2ccc(-c3ccccc3)cc2)cs1 (centres undefined)	8.91µM*	?	3.6%	-37.5%	?	42.2
CSc1nc2c(cc1C#N)CCC2	18.0%	6.5%	-3.7%	2.9%	-12.4%	-35.6
CCOCOCc1cc(OC(C)C)ccc1N1C(=O)C[C@@H](C(=O)OC)[C@H]1c1ccc(OC(C)C)c(OC)c1	.	.	.	.	.	-5.6
